High-throughput results: PubChem, Broad Institute
aSyn UTR act = Activators via SNCA 5'UTR binding, MLPCN. alpha-synuclein 5'UTR reporter, activators screen. activity score, % (tested at 7.5 µM), hits read low. hit rate 7.1% among 300,000. AID 1814, 2009; in the data active means activity score below about -60%
Starred values were filed as active, the others as inactive. Not all results are given here.

SMILES	aSyn UTR act
O=C(c1ccccc1)c1cnc(Nc2ccccc2Cl)s1	-96*
COc1cc(/C=N/NC(=O)c2cccc([N+](=O)[O-])c2)ccc1OCc1ccc(C)cc1	-99*
c1cncc(-c2csc(NCc3ccco3)n2)c1	-92*
O=C(NC(=S)Nc1ccc(CN2CCCCC2)cc1)c1cc2ccccc2o1	-68*
O=C(N=Nc1c(O)[nH]c2ccccc12)c1cccs1	-74*
COc1cccc(NC(=O)Nc2ccc(Br)cn2)c1	-192*
Cc1cc2ccccn2c1C(=O)c1ccc([N+](=O)[O-])o1	-147*
O=C(c1ccccc1)c1ccc(N2CCOCC2)c(F)c1	-145*
COc1cc2c(c(OC)c1OC)-c1ccc(OC)c(=O)cc1C(NC(C)=O)CC2 (stereo not given)	75
CN(C)S(=O)(=O)c1cccc(NC(=O)c2cc3ccccc3o2)c1	-122*
O=c1sc2ccccc2n1COc1ccc(Cl)cc1	-90*
c1ccn2cc(CSc3nnc4ccccn34)nc2c1	-90*
CN(C)c1ccc(/C=N/NC(=O)c2ccnn2C)cc1	-110*
Cc1cccc(-n2ncc3c(N)ncnc32)c1	-74*
CCO[C@H]1OC(C(=O)NCc2nc3ccccc3[nH]2)=C[C@@H](C2CC2)[C@@H]1CCCO	80
CCS(=O)(=O)n1nc(-c2ccc(Cl)cc2)nc1SC	-70*
CCCCC[n+]1ccn(C2=C([O-])c3ccccc3C(=O)/C2=N\S(=O)(=O)c2ccc(Cl)cc2)c1	48
NC(=O)c1c(NC(=O)c2ccc(F)cc2)sc2c1CCC2	-184*
COc1cccc(/C=N/Nc2c(Cl)cncc2Cl)c1O	-120*
CC(C)COC(=S)Nc1ccccc1	-83*
Cc1ccc(C(=O)OCC(=O)c2c[nH]c3ccccc23)cc1	-147*
CC(C)c1ccc(NC(=O)NN2CCOCC2)cc1	-98*
CC1=NN(C(N)=S)C(=O)C1N=Nc1ccc(C)c(Br)c1 (stereo not given)	-128*
CC1CCCN(c2ccc(C(=O)NCc3cccs3)cn2)C1 (stereo not given)	-85*
O=C(CN1CCCCC1)Nc1nc(-c2ccccc2)cs1	-77*
SMILES	aSyn UTR act
Cc1ccc(NC(=O)c2ccc(CN3CCc4ccccc4C3)cc2)cc1	-101*
CS(=O)(=O)N1N=C(c2ccccc2)CC1c1ccc2c(c1)OCO2 (stereo not given)	-275*
Nc1ncc(Br)cc1N=Cc1ccccc1	-197*
O=C(Nc1nc2ccccc2s1)c1cccc(N2C(=O)CCC2=O)c1	-82*
Cc1cc(C)n(-c2nc3c(c(=O)[nH]c(=O)n3C)n2CC(O)COc2ccc(Cl)cc2Cl)n1 (stereo not given)	73
COc1ccc(NCc2nc3ccccc3n2C)cc1	-129*
O=C(Nc1ccc(F)cc1)Nc1cccnc1Cl	-81*
C/C(=N/NC(=O)c1ccc(C)s1)c1cccnc1	-70*
COc1ccc(-c2noc(CCCC(=O)O)n2)cc1	89
Cn1nc(C(=O)Nc2ccc(S(=O)(=O)NCc3ccco3)cc2)c2ccccc2c1=O	-96*
O=c1c2c3c(sc2nc2sc(CN4CCCCC4)cn12)CCCC3	-87*
COc1ccccc1C(=O)Nc1nnc(-c2ccccc2)s1	-153*
O=C(Nc1nc2ccccc2[nH]1)C1CCCC1	-80*
Cc1cccc(C(=O)N=c2sccn2C)c1[N+](=O)[O-]	-133*
O=C(Nc1ccccc1C(F)(F)F)c1cc(-c2ccco2)on1	-127*
Oc1ccccc1/C=N/N1CCCCC1	-77*
O/C(=C\c1nc2ccccc2[nH]1)c1cccs1	-200*
NC(=O)c1c(/N=C/c2cccnc2)sc2c1CCCC2	-102*
COc1ccc(-c2nc(NC(=O)Cn3c(=O)oc4ccccc43)sc2C)cc1	-70*
Cc1nn(-c2ccc(Cl)cc2)c(=O)c2ccccc12	-85*
CCCNc1nc(-c2ccccc2)c(C(=O)OCC)cc1C#N	94
O=C(NNC(=S)Nc1ccccc1)c1ccc(O)cc1	-131*
O=C(NCCc1ccccc1)Nc1ccc2c(c1)OCO2	-80*
CN(C)CCCN(C(=O)c1ccc2c(c1)OCCO2)c1nc2cc3c(cc2s1)OCO3	-92*
COc1ccc(NC(=O)c2ccc([N+](=O)[O-])o2)cc1	-320*
SMILES	aSyn UTR act
O=C(Nc1ccc2c(c1)OCO2)c1ccc(COc2ccc3c(c2)CCC3)o1	-76*
O=C(CCS(=O)(=O)c1cccs1)N1CCCC1	-124*
CN(C)c1ccc(NC(=O)c2ccc3nc[nH]c3c2)cc1	-126*
CC(C)(C)C1CCc2nc(NC(=O)Cc3cn4ccsc4n3)sc2C1 (stereo not given)	-66*
C/C(=N\OC(=O)c1ccccc1)c1cc(-c2ccc(Cl)cc2)no1	-152*
CC(=O)c1ccc(NC(=O)[C@@H]2CCCN2C(=O)OC(C)(C)C)cc1	-94*
CC(C)OC(=O)/C(C#N)=C/c1cn(Cc2ccccc2)c2ccccc12	75
COc1ccc([N+](=O)[O-])cc1N/C(=N/S(=O)(=O)c1ccccc1)c1ccccc1	-70*
O=C(Nc1nc2c(F)cccc2s1)c1ccco1	-121*
C/C(=N\N=C\c1ccccc1F)c1nnn(-c2nonc2N)c1C	-79*
O=C(O)c1ccccc1-c1ccc(/C=C2\SC(=O)N(c3ccccc3)C2=O)o1	-72*
COc1cc(OC)c(C(=O)O/N=C(\N)c2ccc(C)cc2)cc1OC	-66*
CC(Cc1ccccc1)C(=O)Nc1ccc(Br)cc1 (stereo not given)	-81*
O=C1c2ccccc2S(=O)(=O)c2cc(N3CCc4ccccc4C3)ccc21	-180*
COc1ccc(NC(=O)c2cc3ccc(O)cc3o/c2=N\O)cc1	-155*
COc1ccc(CNC(=O)c2cc(C3CC3)on2)cc1	-106*
OCCCCNc1cccc2ccccc12	-64*
CN(C)c1ccc(N=Nc2ccc(C(=O)O)cc2)cc1	64
COc1ccccc1N1CCN(/N=C\c2ccc(C)o2)CC1	-98*
O=C(NCCc1ccccc1)c1nccc2ccccc12	-111*
Cc1nc(Nc2ccccc2)sc1C(=O)c1ccc(F)cc1	-94*
O=C(Nc1ccc(Cl)cc1Cl)c1cc2ccccc2o1	-110*
O=C(Nc1ccc(F)cc1)Nc1ccc2ccccc2n1	-106*
COc1ccc(C2=NC(c3ccccc3)CO2)cc1 (stereo not given)	-118*
O=C(CCCN1C(=O)/C(=C/c2ccccc2Cl)SC1=S)NNC(=O)c1ccc(Cl)cc1Cl	71
SMILES	aSyn UTR act
CC(C)(C)C1C/C(=C/c2ccccn2)C(=O)/C(=C/c2ccccn2)C1 (stereo not given)	103
CC(C)(C)c1ccc(/C=C(\c2nc3ccccc3[nH]2)S(=O)(=O)c2ccccc2)cc1	-78*
COc1ccc2cc(/C=N/NC(=O)c3ccc(CN(c4ccc(C)c(C)c4)S(C)(=O)=O)cc3)c(Cl)nc2c1	65
CCOc1ccc2nc(/N=C/c3c(C)[nH]n(-c4ccccc4)c3=O)sc2c1	-144*
Cc1ccc(-n2c(C)cc(/C=c3/sc4nc5ccccc5n4c3=O)c2C)cc1	67
CC1CCN(C(=O)CSc2nc3ccccc3[nH]2)CC1	-105*
O=C(NC(=S)Nc1cccc(F)c1)c1cccc([N+](=O)[O-])c1	-109*
COc1cc(OC)cc(C(=O)Nc2nc3ccccc3[nH]2)c1	-189*
Fc1ccc(C(CCCn2nnc(-c3cccnc3)n2)c2ccc(F)cc2)cc1	-103*
C/C(=N/NC(=O)c1ccc(C)s1)c1ccncc1	-87*
O=C(CNC(=O)c1ccccc1C(=O)O)c1ccccc1	-127*
